Source: PubChem BioAssay AID1159506 (National Center for Advancing Translational Sciences (NCATS), 2015)
Whole data set: some 59,000 sequences, median the read-out near -0.00055, cut for the lowest 2% near -2. The full list was thinned out, with the lowest values kept by preference.

Assay: Identification of proteins required for the processing of the EWS-FLI1 nascent transcript;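 note: robust z of luciferase light less the median z of siRNAs with the same seed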
Conditions: TC32 Ewing sarcoma NR0B1-luc vs CMV-luc (EWS-FLI1 target promoter against control promoter), 48 h; screened at 20 nM (by protocol)
Outline: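 Genome-wide siRNA screen (Ambion v4.1, three siRNAs per gene, 20 nM final, RNAiMax) in Ewing sarcoma TC32 cells carrying NR0B1-promoter or CMV-promoter luciferase; OneGlo luciferase read 48 h post-transfection. Data normalized, z-score-MAD transformed and seed-adjusted.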

| Sequence | seed-corrected z-score |
| --- | --- |
| ACUGUUCCCAACAAGGUCC against UBXN4 | 1.66 |
| UUUCAUCCUAGAAACUCCC against SLC45A3 | 0.412 |
| UAUUUGACUAGGCGACUUC against NET1 | -2.17 |
| UAUCGUGAAACAGACUUCC against SND1 | 0.0523 |
| UGUGGUACCAGGCUGCUUG against PAQR8 | -2.42 |
| UGUAUCCUAAGGUAUCGGC against VWA8 | -0.221 |
| UUUUGUUGUGAGCUGAUGC against SF3B4 | -3 |
| UUCAUGUCCAGGAUAUCCC against OBFC1 | -0.538 |
| UAUACACCAAUGUCGGUCC against KDM5A | 0.142 |
| UAAAUGUACCGUUUAAACC against LOC647481 | 0.567 |
| AAUGUUGUGAUUAAGUAAG against DFNB59 | -2.62 |
| UGUUCUUGAACUGUAGUAC against RNF40 | 0.119 |
| ACGGAUUCUAGUUUAGAUG against KIAA0232 | 2.72 |
| UAUAGAGGAAAGCUAUGCC against ERCC6L | 0.528 |
| UAUGUCCCAAAUAUACACC against SLC36A3 | 0.459 |
| UCAAGUUCUAUGAGAUUGG against ARRB1 | 0.195 |
| UCACAGAUGCCUGUAAAUG against TSACC | -0.571 |
| AUAGGUUUCAGAGAGGUGU against CA1 | 0.901 |
| UACGAUGAUAGCCUUGACC against CNOT10 | -0.215 |
| UUACGGAUCAUGUGGUCUU against SCNN1B | 0.029 |
| UUUACGAUAAUCAACCUUC against BCO1 | 0.641 |
| UAACUGAUCAGACCACAAC against TUBA1A | 0.266 |
| UCCUUUAACAACAAGUUGU against IL10 | -0.0724 |

| Sequence | seed-corrected z-score |
| --- | --- |
| UUCUUAGCCGCGAUGGUCU against DES | 0.351 |
| ACAGUAUCCUCAGAUGUCC against SHROOM2 | 0.0618 |
| UUAAUAAGACUUCAAGAUG against MYOCD | 0.454 |
| UUAAUGAAUCUACAGUCCG against OTOR | 0.51 |
| UGAAGUUAAUGGGCCCUGG against MYL12BP2 | 0.711 |
| AAUCUGCUUCUUUAAGUCG against RBBP6 | -2.31 |
| AUAGGUCUGACUCAGCUGC against CCDC155 | -2.23 |
| UUACUUAGUCUUGUGGUGG against HIST1H2AJ | 0.917 |
| UCUGUCUCCGCUUGGAGUG against FOS | 0.622 |
| UUACUAAAGACUGACAACC against ZNF208 | -0.0968 |
| UUUCGUUCUUACGAGAUCC against PKHD1L1 | 1.16 |
| AAGAGAAUCAAAAUAGUGG against GPR63 | -0.548 |
| UAAUUGAGGGAGCAAAGGC against FAM53A | -0.541 |
| UGCAUGGUGAUAGUCAGGU against CD7 | -0.0598 |
| ACCUCUUCAACAUCUAACC against GEMIN4 | 0.118 |
| UGUAGUAUCUGAGUCAACC against CENPE | -2.96 |
| UUCAGAGUAAUGUCGACAU against RPL9 | -0.525 |
| UGUCUUCUAAGUAGAGCCU against VIPR2 | -2.47 |
| UGACGAAAUAGUAGAAGUG against MOB3A | -0.387 |
| AAUGGUCUUGUUGGUCUCC against TSNARE1 | -2.7 |
| UUUGUAGCAGGUACAGGCC against EPPK1 | -0.0968 |
| UUCUGGUAUACGUGUUUCG against TNFSF8 | 0.471 |
| UCACCGUUCCAUUCAAGUC against IKBKB | 0.0239 |

| Sequence | seed-corrected z-score |
| --- | --- |
| UCUUGUCUACUAUCACUGC against PRR13 | 1.15 |
| UUCCUUAGCACCAUUGAUG against MMADHC | 1.09 |
| AUCUUUCGAACUACAAUUG against PSME4 | 1.14 |
| AGCAGGAUAAAAACGAUCU against TMC4 | 0.756 |
| UCGUUGUAUAAUUUUGCCC against WDR17 | -1.13 |
| AAACCCUUCACAGUCUUGG against LOC388955 | 0.158 |
| UUUGCUCCCUUCACUCUGC against DVL1 | 0.689 |
| ACUGUAUAGAUUGUGAACC against KDM3B | 1.03 |
| AUCUUGAUAGGGACCUUGG against PRAP1 | 0.654 |
| UGAUUGUUGACUGACGAUG against DMXL1 | 1.23 |
| AUACUACUUACAACCGGGC against SON | 1.15 |
| UUCUGAAACAAGCCCUUGC against CCDC103 | -2.08 |
| UCAGUUUGAUUAUUUCUCU against RASSF4 | 0.41 |
| UUCGAUACCAGCCGGUAGC against F8A2 | -12.9 |
| UGACUGACACUUUCAAAGC against SHC1 | -0.358 |
| AAUCUUCACAUCAUUCUGG against TMEM70 | -0.646 |
| UUAGAGUCCAGAUUCAGGA against ST3GAL3 | 0.675 |
| UAACUCGAAAGUGAACUUC against MYOZ3 | 0.0654 |
| UUGGUGGUCAUUAAGGUUG against PQLC3 | -0.378 |
| UUACAAAGAAGCACGUUCA against HOXB8 | 0.191 |
| GUUGGUAACAGGGUCAUUU against RXRG | -0.41 |
| UCAGGUUUAAGAGGUAUGC against TRAM2 | 0.485 |
| UGAGUUUCCGUACCACACC against PRDM12 | -2.92 |

| Sequence | seed-corrected z-score |
| --- | --- |
| UUAUGGAAUGUCGUUUUCC against FAM228A | 0.0891 |
| UUCAGCAUUACUCUCUGCG against RPL17P39 | -2.51 |
| UGAAGGCCAACCGCUCUGU against ALG1L6P | 0.486 |
| UUUCGCUAAGCUGCUCUUC against AQP9 | -0.131 |
| UAUGGUUAGACCGCUUUCG against KIAA0408 | 0.0809 |
| UUCUUAUUGAGUUUCAGCC against MSN | 0.564 |
| UAGGUAAGGACGGAAACGC against ZPBP2 | 0.591 |
| UUGCCUUCCAAGUUCUUUC against TNP2 | -0.491 |
| UAUAUAUCGCCCAUCUCUC against OARD1 | -0.737 |
| AAAACUUCAAAUACCAUGC against SRPK1 | -1.05 |
| UUCAGAUGUCCGUCUAUGC against ABLIM3 | 0.714 |
| UAGGAGAUAGCGAUGACCA against NPBWR1 | 0.302 |
| UAUCUUGUGGUGGUAGAGC against METTL23 | 0.782 |
| AUGGUGGUAAUUACGCUGC against SLCO5A1 | -0.993 |
| AUGGAGACAAGUUACCUGU against DCX | -1.34 |
| UAGUUGGUUAAAUUGGACC against TEKT3 | -0.0576 |
| UCUCGGAUCAUGAUGUUGU against PIK3CD | 0.452 |
| UAGGAUCCAGGGUUAGUUU against RPL18 | -2.17 |
| UUCGUGGGUAGCCAUGACC against F8A2 | 0.752 |
| UUCGUGAUCAUCUUCUCAC against PHYH | 0.854 |
| UAGACUACCGGCUUCUUGC against CTRC | -0.112 |
| UCUCGAAACACCCUACUCC against MKNK1 | 0.234 |
| AUAUCGAACAGUUUGGUAC against CTDNEP1 | 0.928 |

| Sequence | seed-corrected z-score |
| --- | --- |
| AACGAUUUUAUCCAAAAUG against FBXO25 | 0.881 |
| UCUCCUUUUAGCAUGAUCC against SNRPE | -2.15 |
| UUGGGUAAAAUGUCCACUC against SPATS1 | -2.28 |
| UGAUAUAUGAAUUGGAGUC against CDKN3 | -0.146 |
| UCCUGGUUAAAUAGGAAGG against BLID | -0.822 |
| AUUCUCACCAGACAUCCUG against KRT74 | 1.12 |
| AGAGUGACCAGUCCGGUAG against CIDEA | 0.43 |
| UCUGGAACUAUUUACUCGG against NEMP1 | -14.8 |
| ACAGAUAUAACACUCAUCG against ANO10 | -0.322 |
| UUGUGGUUUAGGGUUUUCU against YBX1 | -2.1 |
| UGGUUUGUCAGCGGGAUUC against MINK1 | -2.53 |
| UUUUCAUAGAGGAUGAUCU against CRYBB2 | 1.03 |
| AUAUCUAUAAUACCCUCCG against APIP | 0.416 |
| UAGUUGAAGAGGGCGUGGG against TAS1R3 | -0.153 |
| UUACGGACAUCCGAUCUUC against DPYS | -0.0377 |
| UACGCUUUCUCUACAGUAC against ZNF606 | 0.237 |
| UAUUCACCCAGAACUGUUG against CYP24A1 | 0.031 |
| UUUCUGAGGAGACAACUCU against ANKRD36B | 0.345 |
| UUACGUUCAACCUUAGAUC against PHLPP1 | 0.355 |
| UAUCAUAUUUAAGAGACUG against TSSC1 | 0.912 |
| UACUGUCCCAAUGGUCAGC against EZH2 | -2.1 |
| UCAAUCACACGUCUUAUGC against TRMT5 | 0.553 |
| AUCGCUGUAGCACUUGUGC against PKP3 | -0.54 |

| Sequence | seed-corrected z-score |
| --- | --- |
| UACAGUACAAACAAGGCUG against CEBPA | -0.377 |
| AAUGAUCACAUCGAUAGUG against SGMS2 | -2.21 |
| UUCUUAACAUAGGGCAUGG against RRM2B | -0.284 |
| AUGAGUACAGACAAGGUCC against DRD1 | -0.626 |
| UUCGAUAGAGAACAAGUCG against FBXL4 | -1.24 |
| UUUCUUACACCAUGAGACG against INTS4 | -0.309 |
| UACUGUCGAACUUUGCCUG against HEPH | -1.6 |
| ACAAUUUUAGCUGUAACCC against OC90 | 0.989 |
| AUGGUGAUCAUGGGACUGC against BEST1 | -3.4 |
| UAUUCGAGCGCAGUGCUGG against C10orf67 | -0.133 |
| UCUGGACACGGCUUAUUGC against C17orf58 | 0.125 |
| AAAGCUGCGUCUUGUCUCG against LDLRAD2 | -3.83 |
| AUAGCUGCGAACAAAGGCC against ZNF404 | -6.09 |
| AAAUGUCUUAGGGAUUGGG against ITPRIPL1 | -2.1 |
| UCAGAGAUCAAAGAGAAGU against TUBB4A | 0.356 |
| UUUCUGUCCAGGAAAUCUC against RWDD4 | -0.311 |
| UGCUGAAACCUUGAUGUGC against CRTC3 | 1.11 |
| UUAAUGAUAGAGACUAGGA against LTC4S | -0.727 |
